Holding throughout (experiment): NCI-60 one-dose screen, 48 h (100 = growth as untreated, 0 = no growth, -100 = all killed)
Common to all, as to conditions: 10 µM unless noted

Experiment [1] relates to HCT-15 colon.
The subject of experiment [2] is HT29 colon.
For experiment [3], the system named is SNB-75 CNS.
Experiment [4] has as its system SNB-19 CNS.
The test system of experiment [5] is U251 CNS.
The test system of experiment [6] is PC-3 prostate.
The subject of experiment [7] is SK-MEL-5 melanoma.
The subject of experiment [8] is UACC-62 melanoma.
Experiment [9] concerns LOX IMVI melanoma.
Experiment [10] concerns SK-MEL-28 melanoma.
Experiment [11] concerns SK-MEL-2 melanoma.
The subject of experiment [12] is EKVX NSCLC.
In experiment [13] the test system is SN12C renal.
Experiment [14] concerns UO-31 renal.
The subject of experiment [15] is TK-10 renal.
Experiment [16] relates to ACHN renal.
The subject of experiment [17] is CAKI-1 renal.
Experiment [18] relates to A498 renal.
The test system of experiment [19] is CCRF-CEM leukemia.
Experiment [20] concerns MOLT-4 leukemia.

This passage reports growth results from PubChem BioAssay (NCI).

The structures appear in SMILES notation. The panel holds about 83,000 compounds, 20% with a hit somewhere; the sample as a whole holds those more often.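 Step 1: grow cells in 96-well plates. Step 2: add test compound at a single concentration. Step 3: incubate 48 h. Step 4: record percent growth.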 A number with no mark means an inactive call. The source made the active and inactive calls. The calls were made as follows: active = growth percent below 10; inactive = the rest.

Take `CCOC(=O)C1C(=O)NC(C(=O)OCC)(C(=O)OCC)C1CC` (centres undefined): the growth is 92.8% in [1]; 111% in experiment [2]; 107% in [3]; 105% in experiment [4]; 105% in experiment [5]; 92.9% in experiment [6]. Moreover, the growth in experiment [7] was 101%; in [8] it was 98.1%; in experiment [9], 95.6%; in experiment [10] it was 123%; in experiment [11] it was 110%; in [12], 117%. For the same compound, the growth was 100% in [13]; 89.5% in experiment [14]; 115% in experiment [15]; 104% in experiment [16]; 99.9% in experiment [17]; 104% in experiment [18]. Further, the growth in experiment [19] is 109%.
`O=c1oc2c(cc1-c1ccc([N+](=O)[O-])cc1)C(O)Oc1ccccc1-2` (centres undefined): the growth in [1] was 92.2%; in experiment [2], 99.9%; in experiment [3], 111%; in experiment [4] it was 83.4%; in experiment [5], 97.6%; in [6], 57.5%. Further, the growth in [7] was 80.4%; in experiment [8], 78.7%; in experiment [9] it was 98.9%; in [10], 99.4%; in experiment [11], 71.6%; in experiment [12], 80.7%. The growth in experiment [13] is 98.4%; in experiment [14], 74.5%; in [15] it was 95.8%; in [16], 103%; in experiment [17], 78.2%; in experiment [18] it was 84.8%. Besides, the growth is 62.5% in experiment [19] and 63.6% in experiment [20].
Take `CCN(Cc1cccc(S(=O)(=O)[O-])c1)c1ccc(C(=C2C=CC(=[N+](CC)Cc3cccc(S(=O)(=O)O)c3)C=C2)c2ccccc2S(=O)(=O)O)cc1`: the growth is 103% in experiment [1]; 103% in experiment [2]; 87.9% in experiment [3]; 106% in experiment [4]; 99.2% in experiment [5]; 93.7% in experiment [6]. The growth in [7] was 97.4%; in experiment [8] it was 101%; in experiment [9] it was 96%; in experiment [10] it was 109%; in experiment [11], 115%; in experiment [12], 94.1%. Further, the growth in experiment [13] is 109%; in experiment [14], 85.9%; in experiment [15], 93.1%; in experiment [16], 104%; in experiment [17], 96.7%; in [18], 134%. Besides, the figures for the growth in experiment [19] and in [20] were 95.3% and 96.5%, respectively.
Regarding `Cn1cnc([N+](=O)[O-])c1Sc1nc(N)nc2nc[nH]c12`, the growth in experiment [1] was 50.3%; in experiment [2] it was 47.2%; in experiment [3] it was 31.3%; in experiment [4], 101%; in experiment [5], 63.6%; in [6], 56.2%. In addition, the growth was 79.3% in experiment [7]; 7.35% (active) in experiment [8]; 6.74% (active) in experiment [9]; 84.4% in experiment [10]; 17.8% in experiment [11]; 27.9% in [12]. For the same compound, the growth was 43.6% in experiment [13]; 16.9% in experiment [14]; 38.5% in experiment [15]; 72.7% in [16]; 38.4% in experiment [17]; 43.6% in experiment [18]. The growth in experiment [19] is 13.5%; in experiment [20], 11.3%.
`c1ccc(N2c3nc4ccccc4cc3Sc3cc4ccccc4nc32)nc1`: the growth is 95.6% in [1]; 104% in experiment [2]; 109% in experiment [3]; 97.8% in experiment [4]; 85.7% in [5]; 72.5% in [6]. The growth is 91.3% in experiment [7]; 78.4% in experiment [8]; 84.1% in [9]; 115% in experiment [10]; 39.4% in experiment [11]; 68.9% in [12]. The growth in [13] was 76.1%; in [14], 26.9%; in experiment [15] it was 114%; in experiment [16], 92%; in experiment [17] it was 69%; in experiment [18] it was 73.2%. The results for the growth in experiment [19] and in [20] were 87.5% and 78%, respectively.
As for `O=C(COc1cccc(/C=C2\Oc3ccc4ccccc4c3C2=O)c1)c1ccc(Cl)cc1`, the growth in experiment [1] is 72.4%; in [2], 103%; in experiment [3], 90.5%; in experiment [4], 92%; in experiment [5] it was 61.5%; in experiment [6], 77.5%. Besides, the growth is 89.3% in [7]; 82.8% in experiment [8]; 10.6% in experiment [9]; 113% in [10]; 57.5% in experiment [11]; 92.8% in experiment [12]. The growth is 91.2% in experiment [13]; -7.73% (active) in experiment [14]; 115% in [15]; 96.8% in experiment [16]; 83% in experiment [17]; 132% in [18]. Further, the growth in experiment [19] was 25.3%; in [20], 74%.
Regarding `CC1CN(C2CCCCC2)C(=O)NC1=O` (centres undefined), the growth in [1] was 104%; in experiment [2], 105%; in experiment [3], 93.4%; in [4], 97.4%; in experiment [5], 110%; in [6] it was 94%. Further, the growth in experiment [7] was 105%; in experiment [8], 87.5%; in experiment [9], 101%; in experiment [10], 116%; in experiment [11], 100%; in experiment [12], 110%. Further, the growth in experiment [13] was 92.1%; in [14], 82%; in [15], 101%; in experiment [16], 106%; in experiment [17], 103%; in experiment [18], 87.9%. Besides, the values for the growth in experiment [19] and in [20] were 106% and 85%, respectively.
`O=C(O)c1ccc2cccnc2c1O`: the growth in experiment [1] was 7.1% (active); in experiment [2], 10.9%; in experiment [3], 23%; in [4] it was 12.7%; in experiment [5] it was 8.23% (active); in experiment [6] it was 1.21% (active). Also, the growth in experiment [7] is 0.767% (active); in experiment [8], 0.979% (active); in experiment [9], 3.31% (active); in experiment [10], 44.6%; in experiment [11], 4.77% (active); in [12] it was 18.8%. Besides, the growth was 7.06% (active) in experiment [13]; -5.79% (active) in experiment [14]; 13.2% in [15]; 7.69% (active) in experiment [16]; 4.24% (active) in experiment [17]; 13.6% in experiment [18]. For the same compound, the growth is 10.3% in experiment [19] and 11.2% in [20].
